Reference: PubChem BioAssay AID1159580 (chemical genetic matrix, 2015)
In all, about 5,500 compounds went through this assay and about 2,000 (36%) were called active. Another 18% or so got no clear call; they are omitted. No stated cut-off is given here; in the data, active means normalized growth mostly below about 0.91 (no sharp cut-off); inconclusive means no clear call, values can overlap the other calls; inactive means mostly above about 0.92. The list shows a part of the results.

Assay: chemical genetic growth profiling, strain panel (AID 1159580);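 further: tested at 20 µM; growth read once vehicle control cultures reached saturation at 30 °C; 1 = growth at the plate median or of vehicle wells; lower values mean less growth of the strain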
Conditions: growth OD

Measured: normalized growth

CCN(CC)CCOc1ccc(/C(=C(\Cl)c2ccccc2)c2ccccc2)cc1
inactive: S. cerevisiae deletion strains, locus YKL009W, strain mrt4, active compounds read low 0.917 | S. cerevisiae deletion strains, locus YKL068W, active compounds read low 1.01 | S. cerevisiae deletion strains, locus YLR113W, strain HOG1, active compounds read low 0.925 | S. cerevisiae deletion strains, locus YLR262C, strain YPT6 (second series), active compounds read low 0.933 | S. cerevisiae deletion strains, locus YNL183C, strain NPR1, active compounds read low 0.92 | S. cerevisiae deletion strains, locus YNL250W, strain rad50, active compounds read low 0.922 | S. cerevisiae deletion strains, locus YNL271C, strain bni1, active compounds read low 0.962 | S. cerevisiae deletion strains, locus YNL298W, strain CLA4, active compounds read low 0.914 | S. cerevisiae deletion strains, locus YNL322C, strain KRE1 (second series), active compounds read low 1.02 | S. cerevisiae deletion strains, locus YOR231W, strain MKK1, active compounds read low 0.946 | S. cerevisiae deletion strains, locus YPL256C, strain CLN2, active compounds read low 0.939 | S. cerevisiae deletion strains, locus YPR141C, strain kar3, active compounds read low 1.03
active: S. cerevisiae deletion strains, locus YKL160W, strain elf1, active compounds read low 0.195 | S. cerevisiae deletion strains, locus YKL190W, strain CNB1, active compounds read low 0.0469 | S. cerevisiae deletion strains, locus YKR001C, strain vps1, active compounds read low 0.0607 | S. cerevisiae deletion strains, locus YKR026C, strain gcn3, active compounds read low 0.209 | S. cerevisiae deletion strains, locus YKR091W, strain srl3, active compounds read low 0.171 | S. cerevisiae deletion strains, locus YLL001W, strain dnm1, active compounds read low 0.108 | S. cerevisiae deletion strains, locus YLL026W, active compounds read low 0.0855 | S. cerevisiae deletion strains, locus YLL041C, strain sdh2, active compounds read low 0.129 | S. cerevisiae deletion strains, locus YLR027C, strain aat2, active compounds read low 0.093 | S. cerevisiae deletion strains, locus YLR039C, strain RIC1, active compounds read low 0.099 | S. cerevisiae deletion strains, locus YLR058C, strain SHM2, active compounds read low 0.0491 | S. cerevisiae deletion strains, locus YLR102C, strain apc9, active compounds read low 0.0621 | S. cerevisiae deletion strains, locus YLR221C, strain rsa3, active compounds read low 0.104 | S. cerevisiae deletion strains, locus YLR258W, strain gsy2, active compounds read low 0.0916 | S. cerevisiae deletion strains, locus YLR262C, strain YPT6, active compounds read low 0.1 | S. cerevisiae deletion strains, locus YLR268W, strain sec22, active compounds read low 0.0697 | S. cerevisiae deletion strains, locus YLR320W, strain mms22, active compounds read low 0.182 | S. cerevisiae deletion strains, locus YLR330W, strain CHS5, active compounds read low 0.0524 | S. cerevisiae deletion strains, locus YLR342W, strain FKS1 (second series), active compounds read low 0.066 | S. cerevisiae deletion strains, locus YLR342W, strain FKS1, active compounds read low 0.156 | S. cerevisiae deletion strains, locus YLR357W, strain rsc2, active compounds read low 0.175 | S. cerevisiae deletion strains, locus YLR370C, strain arc18, active compounds read low 0.0727 | S. cerevisiae deletion strains, locus YLR371W, strain rom2, active compounds read low 0.0621 | S. cerevisiae deletion strains, locus YLR384C, strain iki3, active compounds read low 0.714 | S. cerevisiae deletion strains, locus YLR418C, strain cdc73, active compounds read low 0.0928 | S. cerevisiae deletion strains, locus YML016C, strain PPZ1, active compounds read low 0.0474 | S. cerevisiae deletion strains, locus YML032C, strain rad52, active compounds read low 0.0749 | S. cerevisiae deletion strains, locus YML120C, strain ndi1, active compounds read low 0.121 | S. cerevisiae deletion strains, locus YML124C, strain tub3, active compounds read low 0.0612 | S. cerevisiae deletion strains, locus YMR058W, strain fet3, active compounds read low 0.0872 | S. cerevisiae deletion strains, locus YMR078C, strain ctf18, active compounds read low 0.0745 | S. cerevisiae deletion strains, locus YMR125W, strain sto1, active compounds read low 0.17 | S. cerevisiae deletion strains, locus YMR129W, active compounds read low 0.129 | S. cerevisiae deletion strains, locus YMR205C, strain PFK2, active compounds read low 0.145 | S. cerevisiae deletion strains, locus YMR223W, strain ubp8, active compounds read low 0.0648 | S. cerevisiae deletion strains, locus YMR231W, strain pep5, active compounds read low 0.0748 | S. cerevisiae deletion strains, locus YMR263W, strain SAP30, active compounds read low 0.0606 | S. cerevisiae deletion strains, locus YMR307W, strain GAS1, active compounds read low 0.123 | S. cerevisiae deletion strains, locus YNL067W, strain RPL9B, active compounds read low 0.0497 | S. cerevisiae deletion strains, locus YNL071W, strain lat1, active compounds read low 0.14 | S. cerevisiae deletion strains, locus YNL128W, strain TEP1, active compounds read low 0.0656 | S. cerevisiae deletion strains, locus YNL209W, strain ssb2, active compounds read low 0.126 | S. cerevisiae deletion strains, locus YNL233W, strain BNI4, active compounds read low 0.057 | S. cerevisiae deletion strains, locus YNL248C, strain rpa49, active compounds read low 0.191 | S. cerevisiae deletion strains, locus YNL307C, strain MCK1, active compounds read low 0.0652 | S. cerevisiae deletion strains, locus YNL322C, strain KRE1, active compounds read low 0.0484 | S. cerevisiae deletion strains, locus YNR049C, strain mso1, active compounds read low 0.0907 | S. cerevisiae deletion strains, locus YNR052C, strain pop2, active compounds read low 0.0587 | S. cerevisiae deletion strains, locus YOL006C, strain TOP1, active compounds read low 0.117 | S. cerevisiae deletion strains, locus YOL147C, strain pex11, active compounds read low 0.0607 | S. cerevisiae deletion strains, locus YOR001W, strain rrp6, active compounds read low 0.337 | S. cerevisiae deletion strains, locus YOR061W, strain CKA2, active compounds read low 0.0462 | S. cerevisiae deletion strains, locus YOR069W, strain VPS5, active compounds read low 0.0488 | S. cerevisiae deletion strains, locus YOR070C, strain gyp1, active compounds read low 0.0639 | S. cerevisiae deletion strains, locus YOR080W, strain dia2, active compounds read low 0.289 | S. cerevisiae deletion strains, locus YOR083W, strain WHI5, active compounds read low 0.102 | S. cerevisiae deletion strains, locus YOR106W, strain vam3, active compounds read low 0.0804 | S. cerevisiae deletion strains, locus YOR136W, strain idh2, active compounds read low 0.0748 | S. cerevisiae deletion strains, locus YOR144C, strain elg1, active compounds read low 0.0617 | S. cerevisiae deletion strains, locus YOR184W, strain ser1, active compounds read low 0.0757 | S. cerevisiae deletion strains, locus YOR265W, strain rbl2, active compounds read low 0.0762 | S. cerevisiae deletion strains, locus YOR270C, strain vph1, active compounds read low 0.0899 | S. cerevisiae deletion strains, locus YOR290C, strain snf2, active compounds read low 0.112 | S. cerevisiae deletion strains, locus YOR316C, strain cot1, active compounds read low 0.0599 | S. cerevisiae deletion strains, locus YPL051W, strain arl3, active compounds read low 0.303 | S. cerevisiae deletion strains, locus YPL055C, strain LGE1, active compounds read low 0.0709 | S. cerevisiae deletion strains, locus YPL078C, strain atp4, active compounds read low 0.232 | S. cerevisiae deletion strains, locus YPL106C, strain sse1, active compounds read low 0.136 | S. cerevisiae deletion strains, locus YPL240C, strain hsp82, active compounds read low 0.0981 | S. cerevisiae deletion strains, locus YPL241C, strain CIN2, active compounds read low 0.0508 | S. cerevisiae deletion strains, locus YPR119W, strain clb2, active compounds read low 0.067 | S. cerevisiae deletion strains, locus YPR163C, strain tif3, active compounds read low 0.0698 | S. cerevisiae deletion strains, locus YPR167C, strain met16, active compounds read low 0.0645 | S. cerevisiae deletion strains, strain wtn01, active compounds read low 0.0644 | S. cerevisiae strains, strain wild type, active compounds read low 0.0486
